Screening data from PubChem.
Shown are actives, neighbours in structure and some others; about 19% of the full set was active somewhere.
HT1080-NT tox = qHTS for induction of synthetic lethality in tumor cells producing 2HG: qHTS for the HT-1080-NT fibrosarcoma cell line | HT-1080-NT fibrosarcoma viability, CellTiter-Glo ATP luminescence, 48 h | Potency, µM (series often up to 46.1 µM), inactives show at the top dose activity, negative = less viability, actives largely listed as cytotoxic | hit rate 1.6% among 360,000;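 also: NT is the 2HG producing partner of a matched IDH1 knockdown line; potency is read from the fitted curve at half-maximal effect; 0% = DMSO-treated cells and -100% = media-only wells without cells; nearly all actives have a fitted effect of over 55% in size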
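Viability by CellTiter-Glo luminescence after 48 h compound exposure at 37C of HT-1080-NT cells (750/well, RPMI, 5% FBS). % activity scaled between DMSO wells and medium-only wells, then curve-fitted and categorized by curve class.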
TDP1 cell CPT = qHTS for Inhibitors of human tyrosyl-DNA phosphodiesterase 1 (TDP1): qHTS in cells in presence of CPT. chicken DT40 Tdp1-/-;hTDP1 cells + 20 nM CPT, ATP luminescence, 48 h. AID 686979, 2013. hit rate 12% among 420,000. Potency, µM (top dose mostly 46.2 µM), without a hit: at the top dose activity change, negative = growth inhibition, usual class: inhibitors; also: potency is read from the fitted curve at half-maximal effect; nearly all actives have a fitted effect of over 55% in size
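Chicken DT40 Tdp1-/- cells stably complemented with human TDP1 were seeded at 400 cells/well in medium containing 20 nM camptothecin, exposed to pin-transferred compounds, and grown at 37 °C for at least 48 hr. Viability was read as ATP luminescence.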
IL-1B inflam inh = qHTS for Inhibitors of Inflammasome Signaling: IL-1-beta AlphaLISA Primary Screen; hit rate 4.7% among 360,000; activity change, % at 57.5 µM; THP-1 LPS/ATP IL-1B secretion, AlphaLISA, 16 h; hits give low values; AID 743279, 2014; in the data active = activity change below about -50%; inconclusive = mostly about -30% to -49%
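Secreted IL-1B measured by AlphaLISA bead assay after 16 h compound exposure of THP-1 cells; compounds (final up to 57.5 uM) added 1 h before LPS (250 ng/mL) and ATP (1.25 mM) stimulation; lower signal means less secretion.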
HT1080 IDH1KD tx = qHTS for induction of synthetic lethality in tumor cells producing 2HG: qHTS for the HT-1080-IDH1KD cell line. HT-1080 IDH1 knockdown viability, ATP luminescence, 48 h. Potency, µM (titrated, usually from 46.1 µM), for inactives: at the top dose activity, negative = toxicity, most hits filed as cytotoxic. hit rate 2% among 360,000. AID 686971, 2013;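 also: potency is read from the fitted curve at half-maximal effect; 0% = DMSO wells and -100% = cell-free medium wells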
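CellTiter-Glo luminescence after 48 h compound exposure at 37 degrees C of IDH1-knockdown HT-1080 cells in 5% FBS RPMI. %Activity scaled between DMSO wells and cell-free media wells, with curves fitted and assigned curve classes.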
DT40 TDP1 no CPT = qHTS for Inhibitors of human tyrosyl-DNA phosphodiesterase 1 (TDP1): qHTS in cells in absence of CPT. DT40 Tdp1-/- hTDP1 cells, no CPT, ATP luminescence, 48 h. Potency, µM (highest dose often 46.2 µM), without a hit: at the top dose activity change, negative = growth inhibition, hits mostly inhibitors. hit rate 15% among 420,000; also: potency is read from the fitted curve at half-maximal effect; nearly all actives have a fitted effect of over 55% in size
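Camptothecin absent (DMSO only). Human TDP1-complemented DT40 knockout cells, 400 cells/well, 37 °C for minimum 48 hr; ATP measured via CellTiter-Glo, 30 min dark incubation, luminescence.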
Active calls of the source: *; ? = inconclusive; . = not tested or not shown; [ ] = another dose, or the depositor's remark. Unless noted, calls follow the shape of the dose curve; as a rule, active = well fitted curve in the direction sought with a large enough effect; inconclusive = small, poorly fitted or top-dose-only effect, or another doubt; inactive = no such curve, though single readings can be large; an effect the other way counts as inactive or inconclusive. Unless noted, % is scaled to controls: 0 for no effect and ±100 for the full control effect.

SMILES	HT1080-NT tox	TDP1 cell CPT	IL-1B inflam inh	HT1080 IDH1KD tx	DT40 TDP1 no CPT
O=C(CSc1ccc(Cl)cc1)NC(=O)NCc1ccco1	0.9%	16.4µM*	-83.1*	0.9%	?
Cc1ccc(C(=O)C2CCN(CC(=O)Nc3ccccc3C)CC2)cc1	-14.9%	?	-15.8	-3.9%	?
CC1CN(S(=O)(=O)c2cc(C(=O)N(CCc3ccccc3)Cc3ccccc3)ccc2Cl)CC(C)O1 (stereo not drawn)	-14.6%	11.6µM*	-4.0	-12.8%	10.3µM*
O=S(=O)(c1ccc2c(c1)CCCC2)N1CCN(c2nc(-c3ccccc3)nc3ccccc23)CC1	.	10µM*	.	.	10µM*
O=C(NC1CCC(n2cc(C(=O)NC3CC3)nn2)CC1)C(=O)c1ccccc1 (stereo not drawn)	.	-11.7%	.	.	-3.7%
CCOC(=O)c1ccc(NC(=O)c2c(NCc3cc(OC)ccc3OC)sc3c2CCC3)cc1	.	16.4µM*	.	.	?
CC(C)Nc1nc(NCc2ccccc2)c2sccc2n1	23.1µM*	9.2µM*	-101.2*	?	18.4µM*
CCc1noc(C)c1C(=O)OCC(=O)NCc1ccccc1OC	9.1%	4.7%	11.1	0.0%	?
COc1ccc(CC(=O)Nc2ccncc2Cl)cc1	-15.2%	4.61µM*	-9.2	-16.4%	1.84µM*
NC(CCc1ccccc1)c1csc(Nc2cnccn2)n1 (stereo not drawn)	?	23.1µM*	-24.4	-21.1%	13µM*
CC(=O)Nc1cc(NC(C)=O)cc(C(=O)NCC2(N3CCOCC3)CCCCC2)c1	5.0%	1.0%	10.4	-11.5%	3.2%
Cc1ccc(NC(=O)c2ccccc2N(C)S(=O)(=O)c2ccccc2)c(C)c1	6.8%	?	-13.2	4.3%	?
CC(C)OCCCNC(=O)c1ccc(-n2c(-c3ccccc3)cc3c2CCCC3)cc1	.	?	.	.	16.4µM*
COc1ccc(-c2cn(-c3ccc(SC(F)F)cc3)c3[n+]2CCC3)cc1OC	9.6%	?	1.6	3.7%	18.4µM*
Cc1ccc(-c2cc(-c3ccccc3C)[nH]n2)c(O)c1	20.6µM*	?	-11.1	18.4µM*	?
Cc1cc(C(=O)Nc2ccccc2-c2nc(CNC(=O)c3cscn3)c(C)o2)c(C)o1	.	-0.2%[9.04 µM]	.	.	-18.9%
CCC(=O)N1CCc2cc(Br)cc(S(=O)(=O)CCC(=O)NCCc3ccc(Cl)cc3)c21	.	-26.6%	.	.	?
CCOC(=O)c1ccc(Nc2nnc(C)c3ccccc23)cc1	?	-11.6%	-26.4	-3.1%	16.4µM*
CCOc1cc(/C=C\[N+](=O)[O-])ccc1OCC(=O)N1CCOCC1	?	2.59µM*	-107.0*	18.4µM*	2.31µM*
Cc1cc(C)cc(NC(=O)CN(c2cccc(C)c2C)S(=O)(=O)c2ccccc2)c1	.	16.4µM*	.	.	20.6µM*
Cc1ccccc1CCNC(=O)c1ccc(Cn2c(=O)c3cccn3c3cccnc32)cc1	.	?	.	.	18.4µM*
O=C(OCCN1CCOCC1)c1ccc(Cl)cc1Cl	8.1%	0.3%	11.2	-1.2%	14.1%
CC(C)C[C@H](NC(=O)OC(C)(C)C)C(=O)N1CCC(C(=O)N[C@@H](Cc2ccccc2)C(=O)O)CC1	0.9%	4.6%	10.8	16.4%	-7.0%
CCCNC(=O)CN1C(=O)NC(c2ccccc2)(c2ccccc2)C1=O	0.3%	10.5%	-8.4	-3.3%	2.3%
COc1ccc(/C=N/NC(=O)c2nn(-c3ccccc3)c(=O)c3c(N)scc23)cc1	0.0%	10.3µM*	-20.1	4.2%	8.2µM*
SMILES	HT1080-NT tox	TDP1 cell CPT	IL-1B inflam inh	HT1080 IDH1KD tx	DT40 TDP1 no CPT
N#CCc1c(C#N)c(N)nc(N2CCN(S(=O)(=O)c3ccccc3)CC2)c1C#N	-10.1%	8.2µM*	-18.0	-0.1%	16.4µM*
CC(=O)N1CCN(C(=O)c2ccc(Cl)c(S(=O)(=O)N3CC(C)OC(C)C3)c2)CC1 (stereo not drawn)	-2.1%	-0.6%	-1.3	-1.1%	8.8%
Cc1nc2ccccc2n1CC(=O)OCC(=O)NC1CC1	17.4%	-4.9%	-10.2	14.7%	-2.0%
Cc1[nH]c2ccccc2c1C(=O)CCl	?	2.59µM*	-107.3*	?	3.66µM*
COc1ccccc1CN1CCC2(CC1)CCN(C(C)=O)CC2	.	14.4%	.	.	26.4%
Cc1cccc(NC(=O)c2nc[nH]c2C(=O)NCCCCCNC(=O)OC(C)(C)C)c1	25.9µM*	14.6µM*	-74.9*	?	16.4µM*
CC(=O)OCC(=O)N1N=C(c2ccc3ccccc3c2)CC1c1ccccc1 (stereo not drawn)	14.8%	19.1%	-21.5	5.2%	-10.1%
Cn1c(CNC(=O)CSc2n[nH]c(-c3ccccc3)n2)nc2ccccc21	.	8.0%	.	.	-1.2%
Cc1ccc(C(=O)c2c3ccc([N+](=O)[O-])cc3[n+]([O-])n2CCCC(N)=O)cc1	-2.5%	5.8µM*	-7.2	-20.1%	?
Cc1ccccc1-c1nn(-c2ccc(F)cc2F)cc1CNC1CC1	1.9%	2.1%	-6.2	-1.7%	?
CCOc1ccc(CC(=O)NCCc2csc(-c3ccc(Cl)cc3)n2)cc1	.	?	.	.	16.4µM*
CCCNC(=O)c1ccc(-n2c(-c3ccccc3)cc3c2CCCCC3)cc1	.	18.4µM*	.	.	20.6µM*
CC(=O)Nc1ccc2c(c1)C(=Nc1ccccc1)c1ccccc1-2	10.0%	?	1.9	21.0%	-26.1%
CCCNC(=O)c1cccc(Cn2nc(C)c(Br)c2C)c1	-16.1%	16.4µM*	-10.2	-15.6%	20.6µM*
C=C(C)COc1ccc(-c2[nH]ncc2Oc2ccccc2OC)c(O)c1	?	?	-61.6*	-4.0%[9.24 µM]	?
O=C(c1ccco1)N1CCN(C(=O)N2c3ccccc3Sc3ccccc32)CC1	?	0.231µM*	21.3	?	0.631µM*
